The text below walks through data of PubChem BioAssay (NCATS).

Test [1] addresses Luciferin 4-monooxygenase (Photinus pyralis) (UniProt P08659). Briefly: Biochemical firefly luciferase enzyme assay for NPC (AID 624030).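 Also: purified P. pyralis luciferase at 10 nM with luciferin and ATP substrate; nearly all actives have a fitted effect of over 70% in size.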 The settings on record: purified P. pyralis luciferase, luminescence, 5 min; series mostly up to 58.6 µM. The method in brief: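 Direct inhibition of firefly luciferase enzyme (10 nM final, 50 mM Tris Acetate) assessed by luminescence within 5 minutes. Percent activity scaled between DMSO and PTC124 positive control, with concentration-effect curves classified by fit quality and response.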

Test [2] in a line: S16 Schwann cell PMP22 intronic element firefly luciferase assay (AID 624032). Also: potency is read from the fitted curve at half-maximal effect; nearly all actives have a fitted effect of over 30% in size. The note with it: S16 rat Schwann cells, PMP22 element FLuc, 24 h; series mostly up to 25.7 µM. The method in brief: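 Luciferase reporter of PMP22 intronic-element expression in stably transfected S16 rat Schwann cells, read by ONE-Glo luminescence after 24 h compound exposure at 37 C. Activity scaled between DMSO (0%) and positive-control PTC124; concentration-effect curves quality-classified.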

For a further test, the system named is 7G8. Briefly: qHTS profiling for inhibitors of Plasmodium falciparum proliferation (AID 504749). Also: potency is read from the fitted curve at half-maximal effect; nearly all actives have a fitted effect of over 60% in size. The note with it: P. falciparum in erythrocytes, SYBR Green DNA, 72 h; series mostly up to 12.8 µM. In a few lines: (§1)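 Infected RBCs, 0.3% parasitemia/2.5% Hct final; cpd 72 h, 37 C, 5% CO2; lysis buffer with saponin/triton/SYBR Green I, o/n RT dark; FI 485/535; norm. to artemisinin (0.29 uM) and DMSO.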
On the technique in general: qHTS replaces the single test concentration by a dilution series.

Another test relates to CP268. Described as above. The settings on record: P. falciparum in erythrocytes, SYBR Green DNA, 72 h; series mostly up to 12.8 µM. In a few lines:
as §1

A further test concerns CP315. The description is as above. The settings on record: P. falciparum in erythrocytes, SYBR Green DNA, 72 h; series mostly up to 12.8 µM. The method in brief:
as §1

Another test has as its system DIV14. The description is as above. The note with it: P. falciparum in erythrocytes, SYBR Green DNA, 72 h; series mostly up to 12.8 µM. The method in brief: as §1
Test [3] deals with Transient receptor potential cation channel subfamily V member 1 (Homo sapiens) (UniProt Q8NER1). The test can be described thus: HTS Assay for Compounds that Act as Enhancers of the Vanilloid Receptor 1 (AID 488979). The settings on record: TRPV1-expressing cells, enhancer of channel activity, stimulated with capsaicin at EC20; series mostly up to 41.7 µM. The method in brief: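 Calcium influx kinetics via Fluo-8 (480/520 nm) in TRPV1-expressing cells, 2000/well cultured overnight at 35.5C. Compound-alone read 3 min (agonist phase), followed by EC20 capsaicin challenge for 2 min (enhancer phase).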
Transient receptor potential cation channel subfamily V member 1 (Homo sapiens), sequence (Q8NER1 whole entry, looked up): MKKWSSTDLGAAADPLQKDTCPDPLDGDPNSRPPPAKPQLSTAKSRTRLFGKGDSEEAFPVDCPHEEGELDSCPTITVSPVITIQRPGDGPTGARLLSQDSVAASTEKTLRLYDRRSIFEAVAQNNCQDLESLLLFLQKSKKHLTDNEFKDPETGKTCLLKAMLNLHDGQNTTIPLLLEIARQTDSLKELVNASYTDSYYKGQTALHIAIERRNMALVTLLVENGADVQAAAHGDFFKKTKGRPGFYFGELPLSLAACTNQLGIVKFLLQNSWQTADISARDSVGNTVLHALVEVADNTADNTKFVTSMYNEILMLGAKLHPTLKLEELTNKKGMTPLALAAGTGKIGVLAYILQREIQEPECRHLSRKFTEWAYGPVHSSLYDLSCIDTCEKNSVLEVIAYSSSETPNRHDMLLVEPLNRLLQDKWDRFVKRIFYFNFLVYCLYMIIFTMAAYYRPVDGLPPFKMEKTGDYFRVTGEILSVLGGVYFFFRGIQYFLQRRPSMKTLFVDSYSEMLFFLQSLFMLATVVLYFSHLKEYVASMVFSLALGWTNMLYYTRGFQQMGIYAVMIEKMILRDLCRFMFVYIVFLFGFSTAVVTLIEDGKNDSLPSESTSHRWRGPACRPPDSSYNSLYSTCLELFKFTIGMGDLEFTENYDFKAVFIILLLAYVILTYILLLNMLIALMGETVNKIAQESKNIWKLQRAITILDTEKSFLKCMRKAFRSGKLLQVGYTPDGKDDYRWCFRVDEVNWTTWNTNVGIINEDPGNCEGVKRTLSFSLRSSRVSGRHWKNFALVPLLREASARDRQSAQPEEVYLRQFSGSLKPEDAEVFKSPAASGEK

Inconclusive results are not listed. Activity calls are given as the source filed them. Calls follow the shape of the dose curve; as a rule, active = well fitted curve in the direction sought with a large enough effect; inconclusive = small, poorly fitted or top-dose-only effect, or another doubt; inactive = no such curve, though single readings can be large; an effect the other way counts as inactive or inconclusive.

Luciferin 4-monooxygenase (Photinus pyralis), sequence (P08659 whole entry, looked up): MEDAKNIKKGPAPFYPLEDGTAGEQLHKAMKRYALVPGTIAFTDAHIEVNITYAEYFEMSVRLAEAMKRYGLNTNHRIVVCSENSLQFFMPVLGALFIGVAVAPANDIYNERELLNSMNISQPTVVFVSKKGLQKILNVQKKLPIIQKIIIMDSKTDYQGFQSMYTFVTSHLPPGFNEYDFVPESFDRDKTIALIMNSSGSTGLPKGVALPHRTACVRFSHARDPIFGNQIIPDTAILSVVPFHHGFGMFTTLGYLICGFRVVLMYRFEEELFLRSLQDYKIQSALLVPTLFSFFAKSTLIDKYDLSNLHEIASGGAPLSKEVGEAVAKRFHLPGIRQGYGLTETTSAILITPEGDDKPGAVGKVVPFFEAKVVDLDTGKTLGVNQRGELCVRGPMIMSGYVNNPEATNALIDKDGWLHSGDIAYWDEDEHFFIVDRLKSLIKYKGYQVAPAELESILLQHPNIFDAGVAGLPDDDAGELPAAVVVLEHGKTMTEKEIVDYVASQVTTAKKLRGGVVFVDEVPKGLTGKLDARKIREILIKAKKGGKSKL

For `Cc1cc(/C=C\c2ccc3cc(N(C)C)ccc3[n+]2C)c(C)n1-c1ccccc1`, in test [1], the call was inactive. In addition, the Potency in test [2] was 30.9 nM (active); in the test on 7G8, 398 nM (active); in the test with CP268 it was 4050 nM (active); in the test on CP315, 2030 nM (active); with DIV14, 2870 nM (active).
On to `CC#C[C@]1(O)CC[C@H]2C3CCC4=CC(=O)CCC4=C3[C@@H](c3ccc(N(C)C)cc3)C[C@@]21C` (some centres not stated), for which the result in test [3] was inactive.
